Screens deposited in PubChem by National Center for Advancing Translational Sciences (NCATS).
Shown are actives, neighbours in structure and some others; about 19% of the full set was active somewhere.
IL1B secr inh – qHTS for Inhibitors of Inflammasome Signaling: IL-1-beta AlphaLISA Primary Screen | AID 743279, 2014 | activity change, % at 57.5 µM | THP-1 LPS/ATP IL-1B secretion, AlphaLISA, 16 h; hits give low values | 360,000 tested, 4.7% active; in the data active = activity change below about -50%; inconclusive = mostly about -30% to -49%
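Secreted IL-1B measured by AlphaLISA bead assay after 16 h compound exposure of THP-1 cells; compounds (final up to 57.5 uM) added 1 h before LPS (250 ng/mL) and ATP (1.25 mM) stimulation; lower signal means less secretion.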
TDP1 cell CPT – qHTS for Inhibitors of human tyrosyl-DNA phosphodiesterase 1 (TDP1): qHTS in cells in presence of CPT. chicken DT40 Tdp1-/-;hTDP1 cells + 20 nM CPT, ATP luminescence, 48 h. Potency, µM (series often up to 46.2 µM), most hits filed as inhibitors. 420,000 tested, 12% active. AID 686979, 2013; also: nearly all actives have a fitted effect of over 55% in size
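Chicken DT40 Tdp1-/- cells complemented with human TDP1, 400 cells/well, exposed to compounds plus 20 nM camptothecin for at least 48 h at 37 C; viability read as ATP content by CellTiter-Glo luminescence.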
MCF10A rereplic – A quantitative high throughput screen for small molecules that induce DNA re-replication in MCF 10a normal breast cells; MCF 10A DNA re-replication, Hoechst nuclear intensity, 48 h; Potency, µM (doses to about 46.1 µM), hits mostly activators; 350,000 tested, 2.9% active; AID 624296, 2012; also: nearly all actives have a fitted effect of over 50% in size
BCR signal inh – qHTS Assay to Find Inhibitors of Chronic Active B-Cell Receptor Signaling; 340,000 tested, 0.05% active; AID 493014, 2011; ABC-DLBCL IkBa-CBG/CBR reporter, luminescence ratio, 4 h; Potency, µM (top dose mostly 46.1 µM), actives largely listed as inhibitors; active = well fitted inhibition curve with a large enough effect in the signal ratio, with a control signal flat, not every such curve was filed as active; inconclusive = small, poorly fitted or top-dose-only effect, or effect the other way, or a change in a side signal; the % refers to the signal ratio
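TMD8 ABC-DLBCL cells carrying doxycycline-inducible green luciferase fused to IkappaBalpha plus unfused red luciferase were exposed to compounds (up to 46 uM) for 4 hrs at 37C. Activity came from the overlap-corrected green/red luminescence ratio.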
SW480 rereplic – A quantitative high throughput screen for small molecules that induce DNA re-replication in SW480 colon adenocarcinoma cells; SW480 DNA re-replication, Hoechst DNA content imaging, 48 h; Potency, µM (doses to about 46.1 µM), hits mostly activators; 340,000 tested, 1.8% active; AID 624297, 2012; also: nearly all actives have a fitted effect of over 55% in size
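Quantitative HTS format with DMSO vehicle controls; 48 hr drug incubation at 37 C, then 40 min Hoechst staining and scanning imager measurement at 405 nm excitation.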
DT40 TDP1 no CPT – qHTS for Inhibitors of human tyrosyl-DNA phosphodiesterase 1 (TDP1): qHTS in cells in absence of CPT; Potency, µM (top dose mostly 46.2 µM), usual class: inhibitors; 420,000 tested, 15% active; DT40 Tdp1-/- hTDP1 cells, no CPT, ATP luminescence, 48 h; also: nearly all actives have a fitted effect of over 55% in size
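Chicken DT40 Tdp1-/- cells complemented with human TDP1, screened without camptothecin (DMSO vehicle only), 400 cells/well. Compounds pin-transferred, cells incubated at 37 °C for at least 48 hr. Growth read as ATP-dependent luminescence (CellTiter-Glo, 30 min at RT).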
A number is an active result; – = inactive; ? = inconclusive; · = not tested or not shown; [ ] = dose if it differs, or a comment. Unless noted, calls follow the shape of the dose curve; as a rule, active = well fitted curve in the direction sought with a large enough effect; inconclusive = small, poorly fitted or top-dose-only effect, or another doubt; inactive = no such curve, though single readings can be large; an effect the other way counts as inactive or inconclusive.

SMILES | IL1B secr inh | TDP1 cell CPT | MCF10A rereplic | BCR signal inh | SW480 rereplic | DT40 TDP1 no CPT
O=C(Cn1cc[n+](CC(=O)c2ccccc2)c1)c1ccccc1 | – | 8.2µM | – | – | – | 4.1µM
CC(C)Oc1ccccc1/C=N/n1nnnc1N | – | – | – | · | – | –
O=C(NC1CCCC1)C(c1cccnc1)N(Cc1ccc(F)cc1)C(=O)c1csnn1 (stereo not drawn) | – | – | – | – | – | –
CC1=NNC(=O)C1CCC(=O)N/N=C/C(Br)=C/c1ccccc1 (stereo not drawn) | – | 2.91µM | – | ? | – | 2.06µM
CCc1ccc(Nc2nc(-c3cc4cccc(OC)c4oc3=O)c(CC)s2)cc1 | · | ? | · | – | · | 23µM
COc1ccc(C(=O)NCc2nnnn2-c2ccc(C)c(C)c2)cc1 | · | ? | · | · | · | –
CCN(CC)S(=O)(=O)c1cc(C(=O)Nc2cc(C)on2)c(Cl)cc1Cl | -94 | ? | ? | – | ? | ?
COC1=CCC2([N+](=O)[O-])CN(CCO)CC1([N+](=O)[O-])C2 (stereo not drawn) | – | – | – | – | – | –
Ic1ccc(N2CCN(Cc3c[nH]c4ncccc34)CC2)cc1 | – | 11µM | ? | – | ? | 3.3µM
Cc1ccc(NC(=O)C2CCCN(C(=O)Nc3ccc(F)cc3)C2)cc1 (stereo not drawn) | – | – | – | – | – | ?
C=C(CCO)C1=CCN(S(=O)C(C)(C)C)[C@@H]1CCO (stereo partly drawn) | – | – | – | · | – | –
Cc1cc(C)nc(N/N=C/c2ccco2)n1 | – | – | – | ? | – | –
CN(C)c1ccc(C(=O)N/N=C/c2cc(Br)cc(Br)c2O)cc1 | – | 6.51µM | – | – | – | 11.6µM
CCNCc1ccccc1OCc1ccccc1 | – | – | – | – | – | –
Cc1cccc(C)c1OCc1cc(C(=O)NCC2CC2)no1 | – | ? | – | ? | – | –
N#Cc1cccc(-c2cc(NCc3cccnc3)ncn2)c1 | · | – | · | · | · | –
Cc1ccc(S(=O)(=O)N(CC(=O)Nc2cccc(N(C)S(C)(=O)=O)c2)c2ccc(Cl)c(Cl)c2)cc1 | – | 21µM | – | – | – | 23µM
CCC(C)n1c(NC(=O)c2ccccc2)c(C#N)c2nc3ccccc3nc21 (stereo not drawn) | – | 18µM | 1.3µM | ? | 5.2µM | 13µM
COCCn1c(Cc2cccn2C)nnc1SCC(=O)NCc1ccc2c(c1)OCO2 | – | – | ? | – | – | –
O=C(Nc1nnc(SCc2ccc(F)cc2)s1)C1Cc2ccccc2CN1C(=O)c1ccco1 (stereo not drawn) | -78 | – | ? | – | – | ?
COc1ccc(OC)c(CCNC(=O)CS(=O)(=O)Cc2nc(-c3ccc(C)cc3)oc2C)c1 | – | ? | – | – | – | ?
Nc1ccc(Br)c2c1C(=O)c1ccccc1C2=O | – | – | – | ? | – | ?
Clc1ccc(Nc2ccc(NCc3ccccc3)nn2)cc1 | – | – | ? | – | 16µM | ?
CCOC(=O)c1nnc(-c2ccc(C)cc2)nc1Sc1ccccc1Cl | -96.5 | ? | 7.31µM | ? | – | 16.4µM
CCn1c(SCc2ccc(Cl)cc2)nnc1-c1ccccc1 | – | ? | – | – | – | ?
SMILES | IL1B secr inh | TDP1 cell CPT | MCF10A rereplic | BCR signal inh | SW480 rereplic | DT40 TDP1 no CPT
CCOC(=O)C1=CN(Cc2ccco2)S(=O)(=O)N(C)C1c1ccc(C(F)(F)F)cc1 (stereo not drawn) | – | ? | – | ? | – | ?
CN1CCc2nc3ccc(Cl)cc3c(-c3ccccc3Cl)c2C1 | -56.4 | ? | – | – | – | ?
CS(=O)(=O)N(CC(=O)N1CCN(Cc2ccccc2)CC1)c1cccc([N+](=O)[O-])c1 | – | – | – | – | – | –
CC(C)C(O)(c1ccccc1)C(CN1CCOCC1)c1ccccc1 (stereo not drawn) | – | ? | – | – | – | ?
CN(C)C(=O)c1cccc(-c2cnc3c(NC=O)cc(-c4ccccc4F)cn23)c1 | – | ? | · | · | · | 18µM
O=C(CCN1CCOCC1)N/N=C/c1cc(Br)cc(Br)c1O | – | 6.51µM | ? | – | – | 18.4µM
FC(F)(F)C(Oc1nc(Nc2ccc(Cl)cc2)nc(N2CCOCC2)n1)C(F)(F)F | -76 | ? | ? | – | –[9.22 µM] | 21µM
COc1cc(-c2nnc(SCc3ccccc3Cl)o2)cc(OC)c1OC | -58.8 | ? | 20.6µM | ? | – | ?
COc1ccccc1CNN | ? | 2.6µM | – | ? | – | 5.8µM
CO[C@@H]1CN(C)C(=O)c2cc(NS(=O)(=O)c3ccc(C)cc3)ccc2OC[C@H](C)N(Cc2nccs2)C[C@H]1C | – | ? | · | · | · | ?
CCc1ccc(NC(=O)C2CCCN(S(=O)(=O)c3ccc4c(c3)oc(=O)n4C)C2)cc1 (stereo not drawn) | · | – | · | · | · | –
Cc1cc(C)cc(NC(=O)c2sc3nc(-c4cc5ccccc5oc4=O)[nH]c(=O)c3c2C)c1 | · | ? | · | · | · | –
C[C@@H]1C(=O)NC2=Nc3cccc(Cl)c3CN21 | · | – | – | · | – | –
CCOC(=O)N1CCN(C(=O)COC(=O)c2oc3ccc(OC)cc3c2C)CC1 | – | – | – | – | – | –
O=S(=O)(NCCc1ccccc1)c1cccc2nsnc12 | – | – | 5.2µM | – | ? | –
COc1cc(CN2CCCC(n3cc(C(=O)N4CCCCC4)nn3)C2)cc(OC)c1OC (stereo not drawn) | · | –[9.04 µM] | · | · | · | –
O=C(NC1CCC(O)CC1)c1cc(-c2ccc(Cl)cc2)nc2ccccc12 (stereo not drawn) | -55 | ? | – | – | – | ?
Cc1ccccc1N(C(=O)CNC(=O)c1ccco1)C(C(=O)NC1CCCC1)c1ccncc1 (stereo not drawn) | – | – | – | – | – | –
O=C(c1sccc1Br)N1CCN(Cc2ccc3c(c2)OCO3)CC1 | -71.1 | – | – | ? | – | ?
COc1ccccc1N1CCN(C(=O)c2ccc(Cl)c(S(=O)(=O)NCc3ccco3)c2)CC1 | – | 5.6µM | ? | – | ? | 5µM
O=C1C=C(NCc2ccc(Cl)c(Cl)c2)C2(CCCCC2)O1 | – | ? | – | – | – | 16µM
COc1cc(/C=C/C(=O)Nc2nnc(CC(C)(C)C)s2)cc(OC)c1OC | – | ? | – | – | – | 21µM
CC(=O)N[C@@H]1C(O[C@H]2O[C@H](C(=O)O)C(O)[C@H](O)[C@H]2O)[C@H](O)[C@@H](CO)O[C@H]1O[C@@H]1C(C(=O)O)O[C@@H](O[C@H]2[C@H](O)[C@@H](CO)OC(O)[C@@H]2NC(C)=O)[C@H](O)[C@H]1O (stereo partly drawn) | · | – | – | · | – | 21µM
Clc1ccc2ccc3cccnc3c2n1 | – | ? | – | – | – | ?
Cc1cccc2sc(NNC(=O)C3=COCCO3)nc12 | – | 13µM | –[9.22 µM] | ? | – | ?
C[C@@H]1CN([C@@H](C)CO)C(=O)CCCn2nncc2CO[C@@H]1CN(C)C(=O)c1ccncc1 | – | – | · | · | · | –
O=C(Nc1sc2c(c1C(=O)NCC(O)CO)CCCC2)c1ccccc1 (stereo not drawn) | – | – | – | · | – | –
